Experimental data: PubChem BioAssay (EPA / NIEHS)
Inconclusive results are not listed. The source made the active and inactive calls. Rule for the calls, unless noted: active = hit-call score of the fitted dose curve at least 0.9, where 1 is the maximum; inconclusive = response in the unintended direction; inactive = score below 0.9.

Columns and labels:
[1] = Tanguay_ZF_120hpf_JAW_legacy: (Legacy) Oregon State University Tanguay Lab 120 Hour Post-fertilization zebrafish Assay for Jaw Malformation (AID 2283638);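 for AC50: active means more embryos with jaw malformation than DMSO controls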
How it was run: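 Binary jaw-malformation calls at 120 hpf by brightfield imaging; DMSO (0.64% v/v) = baseline. Embryos: 5D wild-type, pronase-dechorionated, one per well from 6 hpf, static exposure, 28C, sealed, dark.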

[2] = Tanguay_ZF_120hpf_OTIC_legacy: (Legacy) Oregon State University Tanguay Lab 120 Hour Post-fertilization zebrafish Assay for Otic Vesicle Malformation (AID 2283639)
How it was run: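 Embryos from 5D wild-type adults exposed in plates; DMSO 0.64% v/v final. Sealed, light-protected, 28C, static to 120 hpf. Otic vesicle malformation recorded as binary endpoint; gain-of-signal fitted vs DMSO.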

[3] = Tanguay_ZF_120hpf_PE_legacy: (Legacy) Oregon State University Tanguay Lab 120 Hour Post-fertilization zebrafish Assay for Pericardial Edema (AID 2283640);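 for AC50: potency for increased incidence of pericardial edema versus DMSO baseline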
How it was run: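 Static waterborne exposure, 5D wild-type embryos, 28C, to 120 hpf; final DMSO 0.64% (vol/vol). Binary PE call at 120 hpf by brightfield; fitted upward vs DMSO baseline. 5uM trimethyltin chloride as positive control.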

[4] = Tanguay_ZF_120hpf_BRAI_legacy: (Legacy) Oregon State University Tanguay Lab 120 Hour Post-fertilization zebrafish Assay for Brain Malformation (AID 2283641)
How it was run: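 Read-out: binary brain morphology call at 120 hpf (brightfield), fitted in gain-of-signal direction vs DMSO. Wild-type Tropical 5D embryos, static exposure, 28C, 0.64% DMSO final; 5uM trimethyltin chloride as positive control.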

[5] = Tanguay_ZF_120hpf_SOMI_legacy: (Legacy) Oregon State University Tanguay Lab 120 Hour Post-fertilization zebrafish Assay for Somite Malformation (AID 2283647)
How it was run: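 Binary brightfield scoring of somite defects at 120 hpf in 5D wild-type larvae; one dechorionated embryo per well, static exposure from 6 hpf, 28C, sealed and dark. Final DMSO 0.64%; trimethyltin chloride 5uM positive control.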

[6] = Tanguay_ZF_120hpf_PFIN_legacy: (Legacy) Oregon State University Tanguay Lab 120 Hour Post-fertilization zebrafish Assay for Pectoral Fin Malformation (AID 2283648);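 note: each larva judged yes or no for fin defect by brightfield with dead larvae skipped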
How it was run: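 Tropical 5D wild-type embryos, dechorionated with pronase at 4 hpf, were placed singly in wells at 6 hpf and statically exposed until 120 hpf at 28C, sealed and dark, with 0.64% (vol/vol) final DMSO; pectoral fin malformation scored present/absent.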

[7] = Tanguay_ZF_120hpf_CFIN_legacy: (Legacy) Oregon State University Tanguay Lab 120 Hour Post-fertilization zebrafish Assay for Caudal Fin Malformation (AID 2283649)
How it was run: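 Dechorionated 5D wild-type zebrafish, static exposure 6–120 hpf, 28C, sealed and dark, 0.64% v/v DMSO final. Binary fin-malformation call at 120 hpf, brightfield; gain of signal vs DMSO baseline.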

[8] = Tanguay_ZF_120hpf_PIG_legacy: (Legacy) Oregon State University Tanguay Lab 120 Hour Post-fertilization zebrafish Assay for Pigmentation Malformation (AID 2283650)
How it was run: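 Tropical 5D wild-type zebrafish embryos, dechorionated with pronase at 4 hpf, were exposed singly from 6 hpf to 120 hpf statically at 28C in sealed, dark plates with 0.64% DMSO; pigmentation scored present/absent by brightfield microscopy, fitted against DMSO.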

[9] = Tanguay_ZF_120hpf_CIRC_legacy: (Legacy) Oregon State University Tanguay Lab 120 Hour Post-fertilization zebrafish Assay for Circulatory Malformation (AID 2283651)
How it was run: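 Read-out: presence or absence of circulatory malformation at 120 hpf, scored by brightfield microscopy, fitted in the gain-of-signal direction against DMSO baseline. Wild-type 5D larvae were exposed from 6 hpf after enzymatic chorion removal.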

[10] = Tanguay_ZF_120hpf_SWIM_legacy: (Legacy) Oregon State University Tanguay Lab 120 Hour Post-fertilization zebrafish Assay for Swim Bladder Malformation (AID 2283654);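 note: swim bladder malformation in each larva scored yes or no under brightfield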
How it was run: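 Dechorionated Tropical 5D wild-type embryos, placed singly from 6 hpf, were statically exposed at 28C to 120 hpf with 0.64% DMSO final; swim bladder malformation was scored present/absent by brightfield microscopy, gain of signal relative to DMSO controls.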

[11] = Tanguay_ZF_120hpf_TRUN_legacy: (Legacy) Oregon State University Tanguay Lab 120 Hour Post-fertilization zebrafish Assay for Truncated Body (AID 2283655)
How it was run: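 Whole-embryo zebrafish screen: dechorionated 5D embryos, static exposure 6–120 hpf, 28C, sealed foil-covered plates, 0.64% DMSO. Binary truncation call; gain of signal versus DMSO baseline.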

[12] = Tanguay_ZF_120hpf_NC_legacy: (Legacy) Oregon State University Tanguay Lab 120 Hour Post-fertilization zebrafish Assay for Notochord and Tail Malformation (AID 2283656)
How it was run: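 Dechorionated Tropical 5D wild-type zebrafish embryos, one per well from 6 hpf, statically exposed to 120 hpf at 28C in 0.64% DMSO final. Notochord distortion scored present/absent by brightfield; dead embryos excluded.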

[13] = Tanguay_ZF_120hpf_TR_legacy: (Legacy) Oregon State University Tanguay Lab 120 Hour Post-fertilization zebrafish Assay for Touch Response (AID 2283667)
How it was run: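 Tropical 5D wild-type zebrafish embryos were exposed statically in sealed, foil-covered plates at 28C until 120 hpf, with 0.64% (vol/vol) final DMSO. Touch response was scored as present or absent; embryos that died were not scored.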

[14] = read-out: kallikrein-3 (KLK3), KLK3 (gene 354); experiment: LTEA_HepaRG_KLK3: Life Technologies and Expression Analysis (LTEA) Assay for kallikrein-3 (KLK3) using HepaRG (AID 2283652; active = hit-call score of the fitted dose curve at least 0.9, where 1 is the maximum; inactive = score below 0.9); details: mRNA level, 48 h; actives raise or lower the signal
How it was run: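 Differentiated human HepaRG cells in serum-free induction medium exposed 48 h in duplicate, eight-point half-log series from 100 uM in 0.5% DMSO. KLK3 mRNA by qRT-PCR, normalised to ACTB, GAPDH, POLR2A; bidirectional fit versus DMSO.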

[15] = read-out: solute carrier (SLC22A6), SLC22A6 (gene 9356); experiment: LTEA_HepaRG_SLC22A6: Life Technologies and Expression Analysis (LTEA) Assay for solute carrier (SLC22A6) using HepaRG (AID 2283653; active = hit-call score of the fitted dose curve at least 0.9, where 1 is the maximum; inactive = score below 0.9); details: mRNA level, 48 h; actives raise or lower the signal
How it was run: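 HepaRG, human liver line; 48 h chemical exposure; 8-pt half-log series from 100 uM in 0.5% DMSO, duplicate wells. Readout: TaqMan qRT-PCR of SLC22A6 mRNA, housekeeping-normalised; bidirectional curve fit vs DMSO baseline.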

[16] = read-out: solute carrier (SLC10A1), SLC10A1 (gene 6554); experiment: LTEA_HepaRG_SLC10A1: Life Technologies and Expression Analysis (LTEA) Assay for solute carrier (SLC10A1) using HepaRG (AID 2283657; active = hit-call score of the fitted dose curve at least 0.9, where 1 is the maximum; inactive = score below 0.9); details: mRNA level, 48 h; actives raise or lower the signal
How it was run: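 Differentiated HepaRG cells were plated 48 h, then exposed in serum-free induction medium for 48 h to 8 concentrations (top 100 uM, half-log steps, 0.5% DMSO). SLC10A1 mRNA was quantified by qRT-PCR normalized to ACTB, GAPDH, POLR2A; bidirectional fit versus DMSO.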

[17] = read-out: matrix metalloproteinase-1 (MMP1), MMP1 (gene 4312); experiment: LTEA_HepaRG_MMP1: Life Technologies and Expression Analysis (LTEA) Assay for matrix metalloproteinase-1 (MMP1) using HepaRG (AID 2283658; active = hit-call score of the fitted dose curve at least 0.9, where 1 is the maximum; inactive = score below 0.9); details: mRNA level, 48 h; actives raise or lower the signal
How it was run: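 MMP1 transcript read by TaqMan qRT-PCR (Fluidigm array) after 48 h chemical exposure of HepaRG cells in serum-free induction medium. Eight-point half-log series, top 100 uM, 0.5% DMSO vehicle. Bidirectional curve fit against DMSO baseline.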

[18] = test system: Thyroperoxidase (TPO), gene 54314; experiment: CCTE_Simmons_AUR_rTPO: CCTE's Amplex UltraRed Assay for Thyroperoxidase (TPO) Inhibition, Simmons Lab (AID 2283662);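 note: potency for loss of signal meaning inhibition of peroxidase activity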
How it was run: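 Rat thyroid microsomes (5 ug protein) were incubated with test compound (8 concentrations, 5 nM–87.5 uM final, 0.5% DMSO), 25 uM Amplex UltraRed and 300 uM H2O2 in 200 mM phosphate buffer for 30 min at 37C in the dark; fluorescence read at 544/590 nm.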

[19] = CCTE_Simmons_CellTiterGLO_HEK293T: Viability Assessment in CCTE's Assays for Thyroperoxidase (TPO) Inhibition, Simmons Lab (AID 2283665);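 note: cells exposed to compound for 24 h before readout; actives reduce ATP signal below DMSO vehicle meaning cytotoxicity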
How it was run: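 HEK293T, 10 000 cells/well, DMEM + 1% FBS; 8-pt titration 5 nM–87.5 uM [final], 0.5% DMSO; 24 hr, 37C, 5% CO2; CellTiter-Glo luminescence; n=3 biological replicates.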

[20] = read-out: Cytochrome P450 (CYP24A1_1), CYP24A1 (gene 1591); experiment: LTEA_HepaRG_CYP24A1_1: Life Technologies and Expression Analysis (LTEA) Assay for Cytochrome P450 (CYP24A1_1) using HepaRG (AID 2283671; active = hit-call score of the fitted dose curve at least 0.9, where 1 is the maximum; inactive = score below 0.9); details: mRNA level, 48 h; actives raise or lower the signal
How it was run: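 HepaRG, 48 h exposure, 8-pt half-log series from 100 uM in 0.5% DMSO, duplicates. Readout: TaqMan qRT-PCR of CYP24A1 mRNA, housekeeping-normalized (ACTB/GAPDH/POLR2A). Bidirectional curve fit vs DMSO baseline.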

Measured: AC50

CCCCCCCCCCCC[N+](C)(C)C
not listed: [14] | [15] | [16] | [17] | [18] | [19] | [20]
inactive: all other assays above

CC(C)(C)c1csc(-c2cc3cc(OCc4ccccc4CC(=O)O)ccc3o2)n1
active: [16] 24.4 µM | [18] 43.8 µM | [19] 22.4 µM
not listed: [7] | [8] | [11] | [13]
inactive: all other assays above

CN1C(=O)N(c2ccccc2Br)Cc2cnc(Nc3ccc4c(c3)OCC(CO)O4)nc21 (stereo not given)
inactive: [2] | [4] | [5] | [6] | [7] | [9] | [10]
active: [1] 0.972 µM | [8] 49.7 µM

Cc1ncc(CO)c(CO)c1O
not listed: [13] | [14] | [15] | [16] | [17] | [18] | [19] | [20]
inactive: all other assays above

CCCCCCCCCCCCO
not listed: [3] | [14] | [18] | [19]
inactive: all other assays above

CCCC(=O)OCCC(C)C
inactive: [1] | [2] | [3] | [4] | [5] | [6] | [8] | [9] | [10] | [12]

O=C(O)c1ccccc1-n1cc(C(=O)O)c(=O)c2cc(Nc3c(F)cc(F)cc3Cl)c(Cl)cc21
inactive: [1] | [2] | [3] | [4] | [5] | [6] | [7] | [9] | [10] | [12] | [13]

NC(=O)c1nc(-c2cccc(-c3cc(F)ccc3OCC(F)(F)C(F)(F)F)c2)n[nH]1
active: [1] 28.7 µM | [2] 27.8 µM | [3] 28.1 µM | [4] 26 µM | [5] 25.8 µM | [6] 24.8 µM | [8] 26.7 µM | [9] 27.3 µM | [10] 26.4 µM | [11] 27 µM | [13] 26.6 µM
inactive: [7] | [12]
